Compound activity (PubChem)
This is a sample that favours compounds with a hit; in the whole collection about 2.9% have one here.
S1P4 agonist: activates the human S1P4 receptor; O95977; S1P4-expressing cell line, agonist reporter assay; activation, % at 4.98 µM; hit rate 0.35% among 220,000; in the data active means activation above about 11%
Hsp70 activator: switches on Hsp70 transcription | HeLa Hsp70 promoter luciferase reporter, luminescence; scaled: vehicle 0, proteasome-inhibitor control 100% | activation, % at 10 µM | hit rate 0.04% among 200,000;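 active means activation above the mean across all tested compounds plus 3 SD, cutoff set per campaign, cut at about 5.5% in these data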
HSF1 activator: increases HSF-1 driven luciferase reporter signal; NIH3T3-HGL HSF-1 luciferase reporter, MG132, 8 h; 100% = twice DMSO control signal; activation, % at 9 µM; hit rate 1.7% among 300,000;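 active means mean replicate activation of at least 50% with a set share of replicates each reaching 50%; inconclusive means only one of those two conditions met; inactive means mean below 50% and too few replicates reaching it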
S1P3 antag: blocks the human S1P3 receptor. AID 485. inhibition, % at 4.98 µM. hit rate 0.27% among 170,000. CHO S1P3 NFAT-BLA reporter, FRET fluorescence, antagonist mode;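 active means inhibition above the plate cutoff, the mean inhibition of test wells on that plate plus 3 SD, cut at about 28% in these data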;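 further: cells challenged with S1P at its EC80 of 0.8 µM; blue over green emission ratio from cleaved BLA substrate after 4 h stimulation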
Target sequence (Q99500 whole entry, looked up): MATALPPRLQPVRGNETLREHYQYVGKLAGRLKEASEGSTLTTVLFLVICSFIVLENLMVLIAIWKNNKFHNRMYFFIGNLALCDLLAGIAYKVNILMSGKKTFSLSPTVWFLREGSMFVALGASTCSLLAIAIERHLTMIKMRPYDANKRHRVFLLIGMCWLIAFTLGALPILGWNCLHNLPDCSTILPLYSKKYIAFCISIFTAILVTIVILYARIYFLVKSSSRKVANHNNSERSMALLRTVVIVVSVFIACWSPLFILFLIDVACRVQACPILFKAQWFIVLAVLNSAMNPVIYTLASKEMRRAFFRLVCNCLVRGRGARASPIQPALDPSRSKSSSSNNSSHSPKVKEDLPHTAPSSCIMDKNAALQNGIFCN
S1P4 antag: antagonists of human S1P4 receptor | O95977 | S1P4-expressing cells, antagonist mode, reporter read-out | inhibition, % at 4.98 µM | hit rate 0.26% among 220,000 | AID 1510; in the data active means inhibition above about 29%
HSF1 inh: HSF1 inhibition; NIH3T3-HGL HSE-luciferase, MG132-induced, luminescence 8 h; hits give low values; activity change, negative = inhibition, % at 7.5 µM (by protocol); hit rate 0.77% among 300,000; AID 2098;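 active means more than half of replicate wells show activity change below -50%, luminescence cut by over half; inconclusive means some wells, but at most half, below -50%; inactive means no replicate well below -50%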;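 further: luciferase reports HSF-1 transcriptional activity via heat shock element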
S1P4 ag conf: human S1P4 agonism, confirmation; activation, % at 4.98 µM; S1P4 agonist cell-based reporter assay; shares compounds with S1P4 agonist; hit rate 7% among 740; in the data active means activation above about 12%
S1P1 ag: counter-screen for S1P4 agonists: agonists of human S1P1; shares compounds with S1P4 agonist; S1P1 agonist cell-based assay, activation; activation, % at 4.98 µM; hit rate 4% among 740; in the data active means activation above about 21%
Numbers stand for hits; n = inactive; u = inconclusive; x = no result given.

SMILES	S1P4 agonist	Hsp70 activator	HSF1 activator	S1P3 antag	S1P4 antag	HSF1 inh	S1P4 ag conf	S1P1 ag
CN1CCN(CCCNC(=O)c2ccc(/C=C3\Sc4ccccc4N(Cc4ccc(F)cc4)C3=O)cc2)CC1	23.1	n	n	n	n	n	n	n
COc1cc2c(cc1OC)/C(=C/c1ccc(Br)cc1)C(=O)OC2	149	n	n	n	n	n	n	n
CCNc1nc2c(c(=O)[nH]c(=O)n2C)n1CC(C)C	n	n	n	n	n	n	x	x
COc1ccc(CNC(=S)NC2CCCC2)cc1	11	n	n	n	n	n	n	n
CNC(=O)c1[nH]cnc1C(=O)N[C@@H](Cc1ccccc1)C(=O)OCc1ccccc1	23.4	n	n	n	n	n	56.0	37.7
COc1cccc(CNC(=O)CSc2ccc(-c3ccncc3)nn2)c1	n	n	n	n	n	n	x	x
CC(C)CNS(=O)(=O)c1ccc(S(=O)(=O)N2CCC3(CC2)OCCO3)cc1	16	n	n	n	n	n	n	n
CCn1cc(/C=C/C(=O)Nc2c(C)nn(Cc3ccccc3C)c2C)cn1	20	n	n	n	n	n	n	n
CN(C)c1ccc(N2C(=O)CC(Sc3ccccc3C(=O)O)C2=O)cc1 (stereo unspecified)	11	n	n	n	n	n	n	n
O=C(CSc1nnc(-c2cccs2)o1)c1cccs1	n	n	n	n	n	n	x	x
O=C(CNS(=O)(=O)c1ccccc1)Nc1ccc2c(c1)OCO2	n	n	n	n	n	n	x	x
Cc1ccc(C)c(NC(=O)CSc2n[nH]c(-c3ccccn3)n2)c1	x	x	n	x	x	n	x	x
Cc1cc(C)n2c(=O)c3ccc(Cl)cc3nc2c1C#N	n	n	n	n	n	n	x	x
N#Cc1c(SCc2nc3ccccc3[nH]2)nc2c(c1C(F)(F)F)CCC2	n	n	x	x	n	x	x	x
CCC(C)(C)n1nnnc1C(c1ccncc1)N1CCN(c2cccc(OC)c2)CC1 (stereo unspecified)	n	n	n	n	n	n	x	x
COc1ccc(N=c2oc3cc(O)ccc3cc2C(=O)NCC2CCCO2)cc1 (stereo unspecified)	12.0	n	n	n	n	n	n	n
O=[n+]1c2c(n([O-])c3cc(F)ccc31)CCCC2	21	n	n	n	n	n	n	n
O=C(Cn1cncn1)NCc1ccc(Cl)cc1	13	n	n	n	n	n	n	n
CCn1c(SCC(=O)NCc2ccco2)nc2ccccc2c1=O	n	n	n	n	n	n	x	x
CCOC(=O)CC1C(=O)NCCN1S(=O)(=O)c1ccc(Br)cc1 (stereo unspecified)	11	n	n	n	n	n	n	n
C=C(C)C1Cc2nc(N)nc(C)c2C1 (stereo unspecified)	n	n	n	n	n	n	x	x
CC(Sc1ccc(Cl)cc1)C(=O)Nc1ccc2c(c1)OCO2 (stereo unspecified)	n	n	n	x	n	n	x	x
CCC(C)(C)n1nnnc1C(c1cccnc1)N1CCN(c2cccc(C(F)(F)F)c2)CC1 (stereo unspecified)	15	n	n	x	n	n	n	n
CCCCn1c(SCC(=O)Nc2cccc(OC)c2)nc2ccc(N3CCOCC3)cc2c1=O	14	n	n	x	n	n	n	n
O=C(c1ccc(CS(=O)c2cccc(Cl)c2)o1)N1CCN(c2ccccn2)CC1 (stereo unspecified)	x	x	n	x	x	n	x	x
SMILES	S1P4 agonist	Hsp70 activator	HSF1 activator	S1P3 antag	S1P4 antag	HSF1 inh	S1P4 ag conf	S1P1 ag
Cc1cccc(C)c1NC(=O)C(C)Sc1nnc(C)n1CC1CCCO1 (stereo unspecified)	x	x	n	x	x	n	x	x
O=C(O)CSc1nnc(-c2cccc(S(=O)(=O)N3CCOCC3)c2)n1-c1cccc(Cl)c1	15	x	n	n	n	n	n	n
CCOCCCn1c(=NC(C)=O)c(C#N)cc2c(=O)n3cccc(C)c3nc21	12.1	x	n	n	n	n	n	28.3
O=C(CSCc1ccc(Cl)cc1)Nc1ccc(S(=O)(=O)N2CCCCCC2)cc1	15	n	n	n	n	n	n	n
CCCCC(=O)OCC(=O)c1cc(C)n(-c2c(C)n(C)n(-c3ccccc3)c2=O)c1C	n	n	n	n	n	n	x	x
Cc1nnc(NC(=O)CSc2nnc(NC(=O)C(C)(C)C)s2)s1	n	n	n	n	n	n	x	x
Cc1cc(C)nc(NC(=S)Nc2ccc(Br)cc2Cl)c1	n	n	n	n	n	n	x	x
Cc1ccc(-c2nc(NC(=O)c3ccc(S(=O)(=O)N(CCC#N)CCC#N)cc3)sc2-c2ccccc2)cc1	n	n	n	n	n	n	x	x
CCOC(=O)c1ccc(NC(=O)CCc2nc(-c3ccccc3Cl)no2)cc1	12	n	n	n	n	n	n	n
Cc1ccccc1CNC(=O)C1CCC(=O)N(C2CCCCCC2)C1 (stereo unspecified)	x	x	n	x	x	n	x	x
Cc1cc(N2CCCC(C(=O)Nc3ccc4c(c3)CCC4)C2)n2ncnc2n1 (stereo unspecified)	17	n	n	n	n	n	n	n
CCOc1ccccc1CN1CCN(CC2=Cc3cc(OC)ccc3OC2)CC1CCO (stereo unspecified)	n	x	n	n	n	n	x	x
CC(C)[C@@H](CSc1ccccc1)N1CCN(Cc2ccccc2)CCC1=O	x	x	n	x	x	n	x	x
O=C(c1ccc(NC(=S)Nc2ccc(Cl)c(Cl)c2)cc1)N1CCCC1	23	n	n	n	n	n	n	n
COc1cc(NC(=S)N2CCN(c3ccccn3)CC2)cc(OC)c1OC	n	n	n	n	n	n	x	x
COCCn1c(=NC(=O)c2ccc3c(c2)OCCO3)sc2cc(S(N)(=O)=O)ccc21	16	n	n	n	n	n	n	n
COCn1c(-c2cccc(Br)c2)nc2ccccc21	82	n	n	n	n	n	n	n
Cc1cc(N(CCO)CCO)ccc1N=Nc1cc(F)ccc1F	11.2	n	n	n	n	n	n	n
Cc1ccc(C)c(C(=O)CSc2nc(C)cc(=O)[nH]2)c1	x	x	n	x	x	n	x	x
CN(C)S(=O)(=O)c1cccc(CNCC2COc3ccccc3O2)c1 (stereo unspecified)	x	x	n	x	x	n	x	x
CCc1cccc(CC)c1NC(=O)COC(=O)c1ccc2c(c1)S(=O)(=O)c1ccccc1C2=O	12	n	n	n	n	n	n	n
CC(=O)c1cnc2sccn2c1=O	16.1	n	n	n	n	n	n	n
Cc1ccc(SCCC(=O)N2CCCC2)cc1	n	n	n	n	n	n	x	x
COc1cccc(NC(=O)C(=O)N/N=C(\C)CC(=O)Nc2ccc(NC(C)=O)cc2)c1	x	x	n	x	x	n	x	x
Cc1ccc(NC(=O)Cn2cnc3ccccc32)cc1C	58	n	n	n	n	n	n	n
CCN(N)C(=S)Nc1ccc(F)cc1	33	n	n	n	n	n	n	n
